From PubChem BioAssay
These entries were drawn from the full list.
TNAP Pi inh: human TNAP enzyme inhibitors, primary screen, biochemical, colorimetric, phosphate release readout | purified TNAP, pNPP, malachite green phosphate absorbance | 21,000 tested, under 10 active | Alkaline phosphatase, tissue-nonspecific isozyme (Homo sapiens), P05186 | inhibition, % at 20 µM
Target sequence (P05186 whole entry, looked up): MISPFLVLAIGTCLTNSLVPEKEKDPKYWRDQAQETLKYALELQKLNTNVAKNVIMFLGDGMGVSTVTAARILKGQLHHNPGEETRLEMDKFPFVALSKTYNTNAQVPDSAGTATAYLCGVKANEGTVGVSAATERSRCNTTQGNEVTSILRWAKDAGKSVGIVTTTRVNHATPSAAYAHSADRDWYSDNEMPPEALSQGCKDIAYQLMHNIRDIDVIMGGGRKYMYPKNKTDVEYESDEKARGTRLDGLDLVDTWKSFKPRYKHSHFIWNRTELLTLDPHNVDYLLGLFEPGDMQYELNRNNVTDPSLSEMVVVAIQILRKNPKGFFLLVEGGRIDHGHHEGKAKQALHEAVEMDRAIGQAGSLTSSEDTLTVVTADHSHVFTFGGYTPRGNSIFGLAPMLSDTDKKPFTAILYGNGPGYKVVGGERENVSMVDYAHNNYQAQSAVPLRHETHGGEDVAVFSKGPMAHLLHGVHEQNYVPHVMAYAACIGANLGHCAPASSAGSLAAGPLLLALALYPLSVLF
TNAP inh pNP: human TNAP enzyme inhibitors, primary screen, biochemical, colorimetric, p-nitrophenol readout; Alkaline phosphatase, tissue-nonspecific isozyme (Homo sapiens), P05186; purified TNAP, pNPP hydrolysis, absorbance 405 nm; inhibition, % at 20 µM; 21,000 tested, under 10 active; AID 615, 2007
Of the large screens only hits and unclear results are named; the others gave an inactive call.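 Rule for the calls: active = inhibition above 50% at the 20 µM single-dose screen; inactive = the rest.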

O=C(NCc1ccccn1)c1cn(CCc2ccccc2)nn1	none
COc1ccc(C(O)P(=O)(OC2CCCCC2)c2ccc(N(C)C)cc2)cc1OC (stereo unspecified)	none
Cc1nc(CSc2nnc3scc(-c4ccc(Cl)cc4)n23)cs1	none
C=CCn1c(Cc2cccs2)nnc1SCC(=O)c1cccc(Br)c1	none
O=C(c1ccco1)N1CCN(C(=O)c2cc(-c3ccccn3)nc3ccc(Cl)cc23)CC1	none
Cc1cc(C)nc(N2CCC(CNC(=O)CCc3ccccc3)CC2)n1	none
Cc1cccc(NC(=O)Cn2c(C)c(C#N)c3ccccc32)c1C	none
Cc1csc2nc(=O)c3ccccc3n12	none
Cc1ccc(N2CC(C(=O)OCc3ccccc3)CC2=O)cc1 (stereo unspecified)	none
CC(C)OCCCNc1ncnc2c1[nH]c1ccccc12	none
O=C1CSC(c2ccccn2)N1Cc1cn2ccccc2n1 (stereo unspecified)	none
COc1cccc(CN(Cc2cccnc2)S(=O)(=O)c2ccc(-n3cnnn3)c(C)c2)c1OC	none
CCC(=O)N1CCN(c2ccccc2NC(=O)COc2cc(C)ccc2C(C)C)CC1	none
O=C(NCC(c1cccs1)N1CCOCC1)c1ccc(Cl)s1 (stereo unspecified)	none
O=C(c1ccccc1)N(CCN1CCOCC1)C1(C(=O)Nc2ccccc2)CCCCC1	none
CCOC(=O)c1cnc(SCc2nc(N)nc(Nc3ccc(C)cc3)n2)nc1N	none
NC(=O)C1CCCN(S(=O)(=O)c2ccc(Br)cc2)C1 (stereo unspecified)	none
Cc1nc2c(c(=O)n1CC1CCCO1)c1nc3ccccc3nc1n2Cc1ccc2c(c1)OCO2 (stereo unspecified)	none
Cn1cc(Cl)c(C(=O)N2CCN(c3ncccn3)CC2)n1	none
CCOc1ccccc1-c1nc(SCC(=O)O)n[nH]1	none
CC(C)Cn1c(N)c(C(=O)COC(=O)C2=COCCO2)c(=O)n(C)c1=O	none
Clc1ccc2nc(CN3CCCc4ccccc43)cn2c1	none
Cc1nn2c3c(cnc2c1-c1ccc(Cl)cc1)C(=O)CC(c1ccco1)C3 (stereo unspecified)	none
O=C(CSc1nnc(COc2ccccc2)n1-c1ccccc1)c1cccs1	none
Cc1c(Cl)cccc1NC(=O)CSc1nnc(CCNC(=O)OC(C)(C)C)o1	none
CCOC(=O)c1cc2occc2n1CC(=O)Nc1ccc(OC)cc1OC	none
O=C(c1cccc(OC(F)F)c1)N1CCN(c2ncccn2)CC1	none
CN(C)CCCNc1cc(Cl)c(S(=O)(=O)N2CCCCC2)cc1C(=O)O	none
CCCCCOC(=O)c1ccc(NC(=O)c2ccco2)cc1	none
COc1ccc(Cl)cc1C(=O)Nc1nnn(C)n1	none
CCCCCCn1c(C(C)NC(=O)c2ccco2)nc2ccccc21 (stereo unspecified)	none
COc1ccc(CNC(=O)C(C)OC(=O)c2cccn2C)cc1 (stereo unspecified)	none
CCNC(=O)C1CC(=O)N(c2ccc(Br)cc2)C1 (stereo unspecified)	none
O=C(c1ccco1)N1CCN(C(c2cccs2)c2nnnn2C2CCCCC2)CC1 (stereo unspecified)	none
c1cc2[nH]snc2c2nc(C3CC3)nc12	none
O=C(NC1CCCC1)C1CCCN1C(=O)Nc1ccc(Cl)cc1 (stereo unspecified)	none
Cc1noc(C)c1CSc1ccccc1C(=O)Nc1nccs1	none
CCOC(=O)c1ccc(NC(=O)CSc2nnc(CNc3ccc(OC)cc3)n2C)cc1	none
CCOC(=O)c1cc2c(=O)n3cccc(C)c3nc2n(CCc2ccccc2)c1=N	none
CCOc1nnnc2c1sc1nc(N3CCOCC3)c3c(c12)CC(C)(C)OC3	none
CCOc1ccc(S(=O)(=O)N(C)CCO)cc1-c1nc2c(C(C)(C)C)nn(C)c2c(=O)[nH]1	none
N#CCSc1nc2scc(-c3cccs3)c2c(=O)n1CCc1ccccc1	none
C1CNCCNCCNCCN1	none
O=C(CSc1nc2ccccc2o1)NCCOc1ccccc1	none
COc1ccc(-c2nnn(CC(=O)Nc3sc4c(c3C#N)CCCC4)n2)cc1	none
O=C(NCc1ccc(N2CCCC2=O)cc1)Nc1cccc(Cl)c1	none
Cc1cc(Nc2nc3c(c(=O)n(C)c(=O)n3C)n2C)n(-c2ccccc2)n1	none
Nc1c(C(=O)NC2CCCC2)c2nc3ccccc3nc2n1/N=C/c1cccnc1	none
COc1ccccc1Cn1c2nc3ccccc3nc2c2c(=O)n(CC(C)C)cnc21	none
COCCOC(=O)c1c(C)oc2ccc(OC(=O)c3ccc4c(c3)OCO4)cc12	none
CCCn1c(SCC(=O)c2cc(OC)ccc2OC)nnc1C(C)C	none
O=c1c2sc3nc(N4CCOCC4)c4c(c3c2ncn1Cc1ccco1)CCCC4	none
Cc1cc(C(=O)Nc2ccc(S(=O)(=O)Nc3nccs3)cc2)c(C)o1	none
COc1ccc(C2c3c(-c4cc(Cl)c(C)cc4O)n[nH]c3C(=O)N2Cc2cccnc2)cc1OC (stereo unspecified)	none
COc1ccc(N(C)S(=O)(=O)c2cccc(C(=O)Nc3ccc(-n4cnnn4)cc3)c2)cc1	none
O=C1CC(N(Cc2ccco2)C(=O)Nc2ccc(F)cc2)C(=O)N1c1ccc(F)cc1 (stereo unspecified)	none
CCOc1cc(C2NC(=O)NC(O)(C(F)(F)F)C2C(=O)c2ccc(OC)cc2)ccc1O (stereo unspecified)	none
CC1(C)CC(=O)C(C=NCCN2CCN(C(=O)C34CC5CC(CC(C5)C3)C4)CC2)=C(O)C1	none
CCOc1ccc(S(=O)(=O)NC(C)(C)C)cc1-c1nc2c(C(C)(C)C)nn(C)c2c(=O)[nH]1	none
Cn1c(C(C#N)C2=C(Cl)C(=O)N(c3ccccc3)C2=O)nc2ccccc21 (stereo unspecified)	none
O=C(OCc1nc2ccccc2c(=O)[nH]1)c1cccs1	none
O=C(NCc1ccc2c(c1)OCO2)C1CC(=O)N(c2ccc(O)cc2)C1 (stereo unspecified)	none
O=S(=O)(/C=C/c1ccccc1)Nc1ccc2c(c1)OCO2	none
COC(=O)c1cc(Br)c(=O)n(Cc2ccc(OC)c(OC)c2)c1	none
Cc1cc(C)n2nc(NCc3cccc(Br)c3)nc2n1	none
NCCCCCc1nnc(SCC(=O)c2ccc(Cl)cc2)o1	none
